# From ChEMBL document CHEMBL4296183, “CO-ADD screening of NIH NCI Natural Product Set III” (2020)
# For some assays here: Potency and affinity values are given separately.
# Legend:
# Staphylococcus aureus = experiment: Antibacterial activity against Staphylococcus aureus MRSA ATCC 43300 (CO-ADD:GP_020); MIC in CAMBH media using NBS plates, by Resazurin F(560/590); type: functional; details: Concentration 20 uM, ASSAY_TEST Inhibition of Bacterial Growth, detection method Resazurin, Fluorescence (ex560/em590), MEDIA CAMHB, plate type 384well, CORNING #3640, time 18 hr
# Acinetobacter baumannii = experiment: Antibacterial activity against Acinetobacter baumannii ATCC 19606 (CO-ADD:GN_034); MIC in CAMBH media using NBS plates, by Resazurin F(560/590); type: functional; details: Concentration 20 uM, ASSAY_TEST Inhibition of Bacterial Growth, detection method Resazurin, Fluorescence (ex560/em590), MEDIA CAMHB, plate type 384well, CORNING #3640, time 18 hr
# Escherichia coli = experiment: Antibacterial activity against Escherichia coli ATCC 25922 (CO-ADD:GN_001); MIC in CAMBH media using NBS plates, by Resazurin F(560/590); type: functional; details: Concentration 20 uM, ASSAY_TEST Inhibition of Bacterial Growth, detection method Resazurin, Fluorescence (ex560/em590), MEDIA CAMHB, plate type 384well, CORNING #3640, time 18 hr
# Klebsiella pneumoniae = details: Concentration 20 uM; ASSAY_TEST Inhibition of Bacterial Growth; detection method Absorption (OD600); MEDIA CAMHB; plate type 384well; NBS; CORNING #3640; time 18 hr
# Candida albicans = details: 20 µM
# Cryptococcus neoformans = details: Concentration 20 uM; ASSAY_TEST Inhibition of Fungal Growth; detection method Resazurin; Absorption (OD600-OD570); plate type 384well; NBS; CORNING #3640
Compound,Inhibition (Staphylococcus aureus),Inhibition (Acinetobacter baumannii),Inhibition (Escherichia coli),Inhibition (Klebsiella pneumoniae),Inhibition (Candida albicans),Inhibition (Cryptococcus neoformans)
COc1ccc(C2CC(=O)c3c(O)cc(OC4OC(CO)C(O)C(O)C4OC4OC(C)C(O)C(O)C4O)cc3O2)cc1O (centres undefined),15.96%,-4.03%,5.81%,1.79%,-1.53%,-13%
COC(=O)[C@]1(C)CCC[C@]2(C)C3=CC(=O)[C@@]4(C(C)C)O[C@H]4[C@]3(O)CC[C@@H]12,16.23%,-9.2%,10.18%,-2.04%,3.2%,-11.73%
C=C1C(=O)OC2CC1C(O)C/C(C)=C/CC/C(C)=C/C(O)CC2C (centres undefined),8.79%,-8.51%,8%,4.77%,2.83%,-14.61%
COc1ccc2c(c1)O[C@H]1c3ccc(O)cc3OC[C@@H]21,7.33%,-10.59%,8.35%,-2.42%,12.9%,-18.12%
COc1cc(C)c2c(c1C=O)Oc1c(c(C)c(O)c3c1C(O)OC3=O)OC2=O (centres undefined) [STICTIC ACID],1.81%,-4.46%,10.36%,-0.81%,-4.28%,-12.08%
COc1ccc2c(c1OC)C(=O)O[C@@H]2[C@H]1c2c(cc3c(c2OC)OCO3)CCN1C [NOSCAPINE],1.91%,-5.12%,1.19%,-0.26%,-0.41%,-6.69%
COc1cc2c(c(OC)c1OC)-c1ccc(OC)c(=O)cc1[C@@H](NC(C)=O)CC2 [COLCHICINE],-2.4%,-6.56%,3.55%,3.13%,-0.28%,-9.86%
O=C(O)CCCCCCC[C@@H](O)[C@@H](O)CCCCCCO,20.06%,-9.87%,9.65%,0.28%,1.24%,-6.7%
C=C1C(=O)OC2CC(C)C3(O)CCC(=O)C3(C)CC12 (centres undefined),18.37%,-10.29%,9.08%,2.56%,2.8%,-16.95%
COC1/C=C\C=C(/C)C(=O)NC2=CC(=O)C(N)=C(CC(C)CC(OC)C(O)C(C)/C=C(\C)C1OC(N)=O)C2=O (centres undefined),2.59%,-32.33%,-4.57%,4.53%,-0.48%,-11.91%
C=C1C(=O)O[C@@H]2[C@H]3O[C@]3(C)CC/C=C(\C)CC[C@@H]12,-12.66%,3.45%,5.09%,3.51%,,-8.82%
COc1c2occc2cc2ccc(=O)oc12 [METHOXSALEN],3.08%,-6.09%,2.12%,4.76%,-3.39%,-9.6%
O=c1oc2c(O)c(O)cc3c(=O)oc4c(O)c(O)cc1c4c23 [ELLAGIC ACID],-17.94%,-6.11%,7.74%,25.12%,8.04%,-7.36%
CC(C)=CCc1c2c(c3occ(-c4ccc(O)c(O)c4)c(=O)c3c1O)C=CC(C)(C)O2 [POMIFERIN],6.8%,23.27%,0.91%,26.31%,-6.81%,-8.85%
O=C1c2cc(O)c(O)cc2O[C@H](c2ccc(O)c(O)c2)[C@H]1O,16.46%,-11.64%,7.15%,6.5%,-0.56%,-13.12%
COc1c2occc2c(OC)c2c(=O)cc(C)oc12 [KHELLIN],20.27%,-0.82%,5.11%,15.74%,-0.57%,-6.58%
CCCCCc1cc(O)cc2c1Oc1cc(O)cc(C(=O)CCCC)c1C(=O)O2,23.6%,-18.85%,9.72%,-6.31%,2.52%,-14.32%
COc1cc(/C=C/C(=O)CC(=O)/C=C/c2ccc(O)c(OC)c2)ccc1O [CURCUMIN],13.57%,-16.03%,0.88%,14.8%,-4.9%,-10.45%
CC1CC(O)C2C3(C)CCCC2(COC3=O)C12CCC1(CCOC1=O)O2 (centres undefined),0.12%,-5.16%,2.41%,8.95%,-0.89%,-8.53%
CC(C)CC1NC(=O)C(C(C)C)NC(=O)CC(C)COC(=O)C(CC(C)C)N(C)C(=O)C(C(C)C)NC(=O)C(C(C)C)OC1=O (centres undefined),-2.11%,3.02%,6.85%,6.52%,-1.26%,-9.65%
CC1(C)CC23C4COC(=O)C2CCC1C3CC4=O (centres undefined),5.56%,-5.6%,-0.76%,-5.19%,0.59%,-8.62%
CC1(C)C(=O)N2c3ccccc3C3(CC(N4C(=O)c5ccccc5C4=O)C(=O)O3)C2N1C(=O)OCc1ccccc1 (centres undefined),-7.98%,-16.59%,1.59%,-2.04%,1.22%,-12.3%
CC1(C)CCCC2(C)C3=C(CCC12)C(=O)OC3 (centres undefined),10.53%,-0.35%,1.76%,7.04%,0.95%,-15.17%
CC(=O)C1CCCC(=O)/C=C/C(=O)O1 (centres undefined),-2.82%,-9.57%,-0.06%,-0.08%,6.81%,-5.33%
C[C@@H]1C(=O)C[C@H]2C(C)(C)CCC[C@]2(C)[C@@]1(O)CCc1ccoc1,-11.22%,-8.38%,1.88%,-12.83%,5.12%,-4.02%
